For 41 compounds, cytotoxicity call results are on record in the antibiotic and cytotoxicity screens of Wong et al. (2023).

Out of some 39,000 compounds screened, about 1,500 (3.8%) were called active. This excerpt belongs to a sample that is enriched for actives.

The test concerns HSkMC (human skeletal muscle cells). Kind of test: cytotoxicity call (relative viability < 0.9). The conditions noted are these: 10 µM.
In the case of `COc1ccc(NC(=O)N(C)C[C@H]2Oc3ncc(C#CCN(C)C)cc3C(=O)N([C@@H](C)CO)C[C@@H]2C)cc1`, the cytotoxicity call is “inactive”.
Turning to `C[C@H](CCC(=O)NCCS(=O)(=O)O)[C@H]1CC[C@H]2[C@@H]3[C@H](O)C[C@@H]4C[C@H](O)CC[C@]4(C)[C@H]3C[C@H](O)[C@]12C`, the cytotoxicity call is “inactive”.
As for `CN1C(=O)c2cc(NC(=O)C3CCOCC3)ccc2OC[C@@H]2O[C@H](CC(=O)NCc3ccccc3F)CC[C@@H]21`, the cytotoxicity call was “inactive”.
With `C[C@@H]1CN([C@H](C)CO)C(=O)Cc2cc(NC(=O)Nc3ccc(F)cc3)ccc2O[C@H]1CN(C)Cc1ccc(-c2ccccc2)cc1`, the cytotoxicity call was “active”.
To `CCCNC(=O)C[C@H]1CC[C@H]2[C@@H](COc3ccc(NC(=O)Nc4ccc(C#N)cc4)cc3C(=O)N2C)O1` belongs “inactive”; to `C[C@H](CO)N1C[C@H](C)[C@@H](CN(C)C(=O)Cc2ccccn2)Oc2cc(-c3cccc(C(=O)N(C)C)c3)ccc2S1(=O)=O`, “inactive”; to `C[C@H]1CN([C@@H](C)CO)C(=O)Cc2cc(NC(=O)Nc3cccc4ccccc34)ccc2O[C@@H]1CN(C)CC1CCCCC1`, “active”.
For the compound `C[C@@H]1CCCCO[C@H](CN(C)Cc2ccc(Cl)c(Cl)c2)[C@H](C)CN([C@@H](C)CO)C(=O)c2cc(NC(=O)c3ccccc3)ccc2O1`, the cytotoxicity call was “inactive”.
To `Cc1ccc(S[C@]2(C(=O)NC(C)C)CC(=O)N(C3CCCCC3)[C@@H]2c2ccc(CO)cc2I)cc1` belongs “inactive”; to `COCC(=O)N1C[C@@H](C(=O)N2CCCO2)C[C@@H]2OCC[C@@H]21`, “inactive”; to `CCS(=O)(=O)Nc1ccc2c(c1)C(=O)N(C)[C@@H]1CC[C@H](CC(=O)N[C@H]3CCN(Cc4ccccc4)C3)O[C@H]1CO2`, “inactive”.
Consider `C[C@H](CO)N1C[C@H](C)[C@H](CN(C)C(=O)c2ccc3c(c2)OCO3)Oc2ncc(C#CCN(C)C)cc2C1=O`, for which the cytotoxicity call is “inactive”.
With `C[C@@H]1CN([C@@H](C)CO)C(=O)c2ccccc2-c2ccccc2CO[C@@H]1CN(C)Cc1cccc(C(F)(F)F)c1`, the cytotoxicity call was “active”.
In the case of `C[C@@H]1CN([C@H](C)CO)C(=O)c2cccc(NC(=O)Nc3ccc(C(F)(F)F)cc3)c2O[C@H]1CN(C)C(=O)Nc1ccc(C(F)(F)F)cc1`, the cytotoxicity call was “inactive”.
Turning to `COc1ccccc1-c1cccc(-c2nc(C(=O)Nc3nccs3)cc3c2[C@H](CCO)N(C(=O)CC2CC2)C3)c1`, the cytotoxicity call is “inactive”.
To `O=C(CN1CCOCC1)N[C@@H]1CC[C@@H](CCNC(=O)C2CCC2)O[C@@H]1CO` belongs “inactive”; to `Clc1ccc(C(Cn2ccnc2)OCc2c(Cl)cccc2Cl)c(Cl)c1.O=[N+]([O-])O` (stereo unspecified), “inactive”.
On to `C[C@@H]1CCCCO[C@H](CN(C)C(=O)Cc2ccccc2)[C@H](C)CN([C@@H](C)CO)C(=O)c2cc(NC(=O)Nc3ccc(C(F)(F)F)cc3)ccc2O1`, for which the cytotoxicity call was “active”.
`Cc1noc(C)c1S(=O)(=O)N(C)C[C@@H]1Oc2ccc(NC(=O)Cc3cn(C)c4ccccc34)cc2CC(=O)N([C@@H](C)CO)C[C@H]1C`: the cytotoxicity call was “inactive”.
As for `Cc1ccc(S(=O)(=O)N(C)C[C@H]2Oc3c(NS(=O)(=O)c4ccccc4)cccc3C(=O)N([C@H](C)CO)C[C@@H]2C)cc1`, the cytotoxicity call was “inactive”.
To `C[C@@H]1CCCCO[C@@H](CN(C)Cc2ccc(C(F)(F)F)cc2)[C@H](C)CN([C@@H](C)CO)C(=O)c2cc(NC(=O)Nc3ccc(C(F)(F)F)cc3)ccc2O1` belongs “active”; to `C[C@H](CO)N1C[C@H](C)[C@H](CN(C)C(=O)Cc2ccccn2)Oc2cc(-c3cccc(C(=O)N(C)C)c3)ccc2S1(=O)=O`, “inactive”.
To `C[C@H]1CN([C@@H](C)CO)C(=O)c2cc(NC(=O)Cc3ccccc3)ccc2O[C@@H]1CN(C)C(=O)Nc1cccc2ccccc12` belongs “inactive”; to `Cc1ccc(S(=O)(=O)N(C)C[C@@H]2Oc3c(NS(C)(=O)=O)cccc3C(=O)N([C@H](C)CO)C[C@H]2C)cc1`, “inactive”.
To `CNC(=O)c1c(F)cccc1Nc1nc(Nc2cc3c(cc2OC)CCN3C(=O)CN(C)C)nc2[nH]ccc12` belongs “active”; to `COCC#Cc1cnc2c(c1)C(=O)N([C@@H](C)CO)C[C@H](C)[C@H](CN(C)C(=O)Nc1ccccc1OC)O2`, “inactive”.
As to `Cc1noc(C)c1S(=O)(=O)Nc1ccc2c(c1)CC(=O)N([C@@H](C)CO)C[C@@H](C)[C@H](CN(C)C(=O)NC(C)C)O2`, the cytotoxicity call is “inactive”.
As for `C[C@H](CO)N1C[C@H](C)[C@H](CN(C)Cc2ccc(C(F)(F)F)cc2)Oc2ccc(NC(=O)C3CCCCC3)cc2C1=O`, the cytotoxicity call is “inactive”.
Regarding `COc1ccc(NC(=O)Nc2ccc3c(c2)C(=O)N([C@H](C)CO)C[C@@H](C)[C@H](CN(C)Cc2ccc(C(F)(F)F)cc2)O3)cc1`, the cytotoxicity call was “inactive”.
For the compound `C=CCC[C@H](Cc1ccc(F)cc1)C(=O)O[C@H](CNC(=O)[C@@H](CC=C)CC(=O)N[C@@H](CO)Cc1ccccc1)c1ccccc1`, the cytotoxicity call was “inactive”.
To `C[C@@H]1CN([C@H](C)CO)C(=O)c2cc(NC(=O)Nc3ccc(C(F)(F)F)cc3)ccc2O[C@@H]1CN(C)C(=O)Nc1ccccc1` belongs “inactive”; to `C[C@@H]1CN([C@H](C)CO)C(=O)Cc2cc(NS(C)(=O)=O)ccc2O[C@H]1CN(C)Cc1ccc(C(F)(F)F)cc1`, “inactive”; to `COc1cccc(NC(=O)N(C)C[C@@H]2OCc3ccccc3-c3c(n(C)c4ccccc34)C(=O)N([C@@H](C)CO)C[C@H]2C)c1`, “inactive”.
On to `COc1ccccc1-c1cnc2c(c1)C(=O)N([C@H](C)CO)C[C@@H](C)[C@H](CN(C)C(=O)c1cccnc1)O2`, for which the cytotoxicity call was “inactive”.
Take `C[C@H](CO)N1C[C@H](C)[C@@H](CN(C)Cc2ccc(Oc3ccccc3)cc2)Oc2c(NC(=O)Nc3ccccc3)cccc2C1=O`: the cytotoxicity call is “active”.
In the case of `C[C@@H]1CN([C@H](C)CO)C(=O)Cc2cc(NS(=O)(=O)c3ccc(Cl)cc3)ccc2O[C@@H]1CN(C)Cc1ccc(C(F)(F)F)cc1`, the cytotoxicity call is “active”.
As to `Cc1noc(C)c1S(=O)(=O)N(C)C[C@H]1Oc2ccc(NS(=O)(=O)c3cccs3)cc2CC(=O)N([C@H](C)CO)C[C@H]1C`, the cytotoxicity call was “inactive”.
In the case of `Cc1noc(C)c1NC(=O)N(C)C[C@H]1Oc2ccc(NC(=O)Nc3ccc(C(F)(F)F)cc3)cc2C(=O)N([C@H](C)CO)C[C@@H]1C`, the cytotoxicity call was “inactive”.
To `Nn1c(-c2ccncc2)nncc1=O` belongs “inactive”.
With `C[C@@H]1CN([C@H](C)CO)C(=O)Cc2cc(NC(=O)Nc3ccc(C(F)(F)F)cc3)ccc2O[C@H]1CN(C)C(=O)Nc1ccc(F)cc1`, the cytotoxicity call was “inactive”.
For `COc1ccc(S(=O)(=O)Nc2ccc3c(c2)C(=O)N([C@H](C)CO)C[C@H](C)[C@H](CN(C)Cc2ccc(C(=O)Nc4ccccc4N)cc2)OCCCC[C@@H](C)O3)cc1`, the cytotoxicity call was “inactive”.
